# Experimental data: PubChem BioAssay (NCI)
# About 79,000 compounds went through this panel and 15% of them were active in at least one assay; those are over-represented in the sample as a whole. Unmarked numbers belong to inactive results. Active and inactive are the calls of the source. Cut-off read from the data, not from the text of the source: active = growth inhibition above about 70%; inactive = the rest.
# Legend:
# [1] = NCI Yeast Anticancer Drug Screen. Data for the rad52 strain (AID 147);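 note: 0% = growth of vehicle-treated control cultures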; details: S. cerevisiae rad52 mutant growth inhibition, active compounds read high
# Procedure, shortened: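 Vehicle-treated cultures served as the reference for growth inhibition of compound-exposed yeast bearing a DNA repair mutation.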
# [2] = NCI Yeast Anticancer Drug Screen. Data for the wt1 strain (AID 149);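 note: 0% = growth of vehicle-treated wt1 cultures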; details: S. cerevisiae wt1 strain (SPY 50644) growth inhibition, active compounds read high
# Procedure, shortened: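 Compounds are added to wt1 yeast cultures. Growth is then measured. Inhibition is expressed relative to vehicle-treated controls.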
# [3] = NCI Yeast Anticancer Drug Screen. Data for the rad50EPP+ strain (AID 151);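 note: 0% = growth of vehicle-treated control cultures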; details: S. cerevisiae rad50 mutant strain, active compounds read high
# Procedure, shortened: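 In this screen, rad50EPP+ yeast were exposed to compounds. Growth inhibition was scored against vehicle-treated controls.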
# [4] = NCI Yeast Anticancer Drug Screen. Data for the mgt1 strain (AID 153); details: S. cerevisiae mgt1 mutant growth inhibition, active compounds read high
# Procedure, shortened: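 mgt1 strain exposed; growth vs vehicle control recorded as inhibition.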
# [5] = NCI Yeast Anticancer Drug Screen. Data for the rad50 strain (AID 155);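 note: 0% = growth of vehicle-only cultures of the same strain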; details: S. cerevisiae rad50 strain growth inhibition, active compounds read high
# Procedure, shortened: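 Inhibition values express reduced yeast growth in compound-treated cultures relative to vehicle-treated controls.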
# [6] = NCI Yeast Anticancer Drug Screen. Data for the mec2-1 strain (AID 157); details: S. cerevisiae mec2-1 strain, active compounds read high
# Procedure, shortened: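 Vehicle-treated cultures served as reference for growth inhibition of compound-exposed mec2-1 yeast.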
# [7] = NCI Yeast Anticancer Drug Screen. Data for the rad14 strain (AID 159);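 note: 0% = growth of vehicle-treated control cultures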; details: S. cerevisiae rad14 strain growth inhibition, active compounds read high
# Procedure, shortened: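 A mutant yeast strain defective in DNA damage repair is treated with compound; inhibition of its growth is scored against untreated, vehicle-exposed cultures.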
# [8] = NCI Yeast Anticancer Drug Screen. Data for the sgs1 mgt1 strain (AID 161);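 note: 0% = growth of cultures given vehicle only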; details: S. cerevisiae sgs1 mgt1 strain, active compounds read high
# Procedure, shortened: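 Test agents were incubated with a DNA-repair-mutant yeast strain. Growth was then read and compared against vehicle-treated controls.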
# [9] = NCI Yeast Anticancer Drug Screen. Data for the CLN2oe strain (AID 163);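 note: 0% = growth of vehicle-only control cultures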; details: S. cerevisiae CLN2oe strain, active compounds read high
# Procedure, shortened: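 Inhibition relative to vehicle-treated yeast is reported. Cells: strain with genetic alteration in cell-cycle control, grown with compound.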
# [10] = NCI Yeast Anticancer Drug Screen. Data for the cln2 rad14 strain (AID 165);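 note: 0% = growth equal to vehicle treated cultures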; details: S. cerevisiae cln2 rad14 strain, active compounds read high
# Procedure, shortened: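 Each compound was tested on cln2 rad14 yeast. Inhibition of growth was calculated against vehicle-exposed controls.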
# [11] = NCI Yeast Anticancer Drug Screen. Data for the bub3 strain (AID 167); details: S. cerevisiae bub3 mutant strain, active compounds read high
# Procedure, shortened: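 Steps: expose the mutant yeast strain to compound; grow alongside vehicle-treated cultures; measure growth; express inhibition against the vehicle cultures.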
# [12] = NCI Yeast Anticancer Drug Screen. Data for the wt2 strain (AID 169);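 note: 0% = growth of vehicle-treated yeast cultures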; details: S. cerevisiae wt2 strain growth inhibition, active compounds read high
# Procedure, shortened: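 Inhibition of yeast growth was determined after compound treatment, normalised to controls receiving only vehicle.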
# [13] = NCI Yeast Anticancer Drug Screen. Data for the mlh1 strain (AID 171);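 note: 0% = growth of vehicle-treated control cultures of the same strain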; details: S. cerevisiae mlh1 strain growth inhibition, active compounds read high
# Procedure, shortened: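 Vehicle-normalised growth inhibition of a repair- or checkpoint-altered yeast strain following compound treatment.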
# [14] = NCI Yeast Anticancer Drug Screen. Data for the sgs1 strain (AID 173);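 note: 0% = growth of vehicle-only control cultures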; details: S. cerevisiae sgs1 mutant, active compounds read high
# Procedure, shortened: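 Screen format: yeast with repair or checkpoint alterations, compound exposure, growth read relative to vehicle.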
# [15] = NCI Yeast Anticancer Drug Screen. Data for the mlh1 rad18 strain (AID 175); details: S. cerevisiae mlh1 rad18 strain growth inhibition, active compounds read high
# Procedure, shortened: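 Vehicle-treated cultures served as the reference for growth inhibition in a yeast strain carrying DNA damage repair alterations exposed to each compound.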
# [16] = NCI Yeast Anticancer Drug Screen. Data for the rad18 strain (AID 177); details: S. cerevisiae rad18 mutant growth inhibition, active compounds read high
# Procedure, shortened: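 Test articles were incubated with altered yeast defective in DNA damage repair. Results are given as inhibition of growth versus vehicle.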
# [17] = at 5.0 µM (retest, dose inferred, filed as 0.5)
# [18] = at 50.0 µM (retest, dose inferred, filed as 5.0)
smiles,measurement,setting,value
S=c1[nH]c2cc3ccccc3cc2[nH]1,growth inhibition,[1]; at 1.2 µM,-42%
same,growth inhibition,[1]; at 3.7 µM,-46%
same,growth inhibition,[1]; at 11.0 µM,-37%
same,growth inhibition,[1]; at 33.0 µM,-31%
same,growth inhibition,[1]; at 100.0 µM,-19%
same,growth inhibition,[2]; at 1.2 µM,-24%
same,growth inhibition,[2]; at 3.7 µM,-6%
same,growth inhibition,[2]; at 11.0 µM,6%
same,growth inhibition,[2]; at 33.0 µM,3%
same,growth inhibition,[2]; at 100.0 µM,2%
same,growth inhibition,[3]; at 1.2 µM,-12%
same,growth inhibition,[3]; at 3.7 µM,3%
same,growth inhibition,[3]; at 11.0 µM,-4%
same,growth inhibition,[3]; at 33.0 µM,14%
same,growth inhibition,[3]; at 100.0 µM,38%
same,growth inhibition,[4]; at 1.2 µM,-36%
same,growth inhibition,[4]; at 3.7 µM,-7%
same,growth inhibition,[4]; at 11.0 µM,-15%
same,growth inhibition,[4]; at 33.0 µM,6%
same,growth inhibition,[4]; at 100.0 µM,16%
same,growth inhibition,[5]; at 1.2 µM,-25%
same,growth inhibition,[5]; at 3.7 µM,-25%
same,growth inhibition,[5]; [17],5%
same,growth inhibition,[5]; at 11.0 µM,-11%
same,growth inhibition,[5]; at 33.0 µM,3%
same,growth inhibition,[5]; [18],86% (active)
same,growth inhibition,[5]; at 50.0 µM,71.2% (active)
same,growth inhibition,[5]; at 100.0 µM,17%
same,growth inhibition,[6]; at 1.2 µM,-25%
same,growth inhibition,[6]; at 3.7 µM,-13%
same,growth inhibition,[6]; [17],-3%
same,growth inhibition,[6]; at 11.0 µM,-8%
same,growth inhibition,[6]; at 33.0 µM,1%
same,growth inhibition,[6]; [18],17%
same,growth inhibition,[6]; at 50.0 µM,45.6%
same,growth inhibition,[6]; at 100.0 µM,24%
same,growth inhibition,[7]; at 1.2 µM,-14%
same,growth inhibition,[7]; at 3.7 µM,-11%
same,growth inhibition,[7]; at 11.0 µM,-7%
same,growth inhibition,[7]; at 33.0 µM,-10%
same,growth inhibition,[7]; at 100.0 µM,1%
same,growth inhibition,[8]; [17],-5%
same,growth inhibition,[8]; [18],15%
same,growth inhibition,[8]; at 50.0 µM,68.8%
same,growth inhibition,[9]; at 1.2 µM,-13%
same,growth inhibition,[9]; at 3.7 µM,-18%
same,growth inhibition,[9]; at 11.0 µM,-3%
same,growth inhibition,[9]; at 33.0 µM,-7%
same,growth inhibition,[9]; at 100.0 µM,18%
same,growth inhibition,[10]; [17],34%
same,growth inhibition,[10]; [18],57%
same,growth inhibition,[10]; at 50.0 µM,43.6%
same,growth inhibition,[11]; at 1.2 µM,-7%
same,growth inhibition,[11]; at 3.7 µM,15%
same,growth inhibition,[11]; [17],-4%
same,growth inhibition,[11]; at 11.0 µM,-9%
same,growth inhibition,[11]; at 33.0 µM,7%
same,growth inhibition,[11]; [18],83% (active)
same,growth inhibition,[11]; at 50.0 µM,68.9%
same,growth inhibition,[11]; at 100.0 µM,40%
same,growth inhibition,[12]; at 1.2 µM,-55%
same,growth inhibition,[12]; at 3.7 µM,-50%
same,growth inhibition,[12]; at 11.0 µM,-46%
same,growth inhibition,[12]; at 33.0 µM,-19%
same,growth inhibition,[12]; at 100.0 µM,-3%
same,growth inhibition,[13]; at 1.2 µM,-13%
same,growth inhibition,[13]; at 3.7 µM,-7%
same,growth inhibition,[13]; at 11.0 µM,-4%
same,growth inhibition,[13]; at 33.0 µM,14%
same,growth inhibition,[13]; at 100.0 µM,34%
same,growth inhibition,[14]; at 1.2 µM,-27%
same,growth inhibition,[14]; at 3.7 µM,-8%
same,growth inhibition,[14]; at 11.0 µM,-4%
same,growth inhibition,[14]; at 33.0 µM,20%
same,growth inhibition,[14]; at 100.0 µM,25%
same,growth inhibition,[15]; [17],9%
same,growth inhibition,[15]; [18],78% (active)
same,growth inhibition,[15]; at 50.0 µM,67.6%
CC1CC[C@]2(C(=O)O)CCC3(C)C(=CC(=O)C4[C@@]5(C)CCC(=O)C(C)(C)C5CC[C@]43C)[C@@H]2[C@H]1C (stereo partly specified),growth inhibition,[1]; at 1.2 µM,29%
same,growth inhibition,[1]; at 3.7 µM,43%
same,growth inhibition,[1]; at 11.0 µM,91% (active)
same,growth inhibition,[1]; at 33.0 µM,98% (active)
same,growth inhibition,[1]; at 100.0 µM,97% (active)
same,growth inhibition,[2]; at 1.2 µM,9%
same,growth inhibition,[2]; at 3.7 µM,20%
same,growth inhibition,[2]; at 11.0 µM,93% (active)
same,growth inhibition,[2]; at 33.0 µM,98% (active)
same,growth inhibition,[2]; at 100.0 µM,97% (active)
same,growth inhibition,[3]; at 1.2 µM,9%
same,growth inhibition,[3]; at 3.7 µM,21%
same,growth inhibition,[3]; at 11.0 µM,28%
same,growth inhibition,[3]; at 33.0 µM,18%
same,growth inhibition,[3]; at 100.0 µM,30%
same,growth inhibition,[4]; at 1.2 µM,4%
same,growth inhibition,[4]; at 3.7 µM,9%
same,growth inhibition,[4]; at 11.0 µM,88% (active)
same,growth inhibition,[4]; at 33.0 µM,97% (active)
same,growth inhibition,[4]; at 100.0 µM,97% (active)
same,growth inhibition,[5]; at 1.2 µM,20%
same,growth inhibition,[5]; at 3.7 µM,46%
same,growth inhibition,[5]; [17],4%
same,growth inhibition,[5]; at 11.0 µM,92% (active)
same,growth inhibition,[5]; at 33.0 µM,98% (active)
same,growth inhibition,[5]; [18],97% (active)
same,growth inhibition,[5]; at 50.0 µM,90.8% (active)
same,growth inhibition,[5]; at 100.0 µM,97% (active)
same,growth inhibition,[6]; at 1.2 µM,-2%
same,growth inhibition,[6]; at 3.7 µM,38%
same,growth inhibition,[6]; [17],26%
same,growth inhibition,[6]; at 11.0 µM,88% (active)
same,growth inhibition,[6]; at 33.0 µM,95% (active)
same,growth inhibition,[6]; [18],97% (active)
same,growth inhibition,[6]; at 50.0 µM,91.5% (active)
same,growth inhibition,[6]; at 100.0 µM,95% (active)
same,growth inhibition,[7]; at 1.2 µM,-19%
same,growth inhibition,[7]; at 3.7 µM,-13%
same,growth inhibition,[7]; at 11.0 µM,77% (active)
same,growth inhibition,[7]; at 33.0 µM,95% (active)
same,growth inhibition,[7]; at 100.0 µM,96% (active)
same,growth inhibition,[8]; [17],7%
same,growth inhibition,[8]; [18],96% (active)
same,growth inhibition,[8]; at 50.0 µM,89.8% (active)
same,growth inhibition,[9]; at 1.2 µM,1%
same,growth inhibition,[9]; at 3.7 µM,37%
same,growth inhibition,[9]; at 11.0 µM,92% (active)
same,growth inhibition,[9]; at 33.0 µM,97% (active)
same,growth inhibition,[9]; at 100.0 µM,97% (active)
same,growth inhibition,[10]; [17],65%
same,growth inhibition,[10]; [18],98% (active)
same,growth inhibition,[10]; at 50.0 µM,90.7% (active)
same,growth inhibition,[11]; at 1.2 µM,12%
same,growth inhibition,[11]; at 3.7 µM,29%
same,growth inhibition,[11]; [17],58%
same,growth inhibition,[11]; at 11.0 µM,88% (active)
same,growth inhibition,[11]; at 33.0 µM,96% (active)
same,growth inhibition,[11]; [18],97% (active)
same,growth inhibition,[11]; at 50.0 µM,91.7% (active)
same,growth inhibition,[11]; at 100.0 µM,96% (active)
same,growth inhibition,[12]; at 1.2 µM,12%
same,growth inhibition,[12]; at 3.7 µM,13%
same,growth inhibition,[12]; at 11.0 µM,88% (active)
same,growth inhibition,[12]; at 33.0 µM,98% (active)
same,growth inhibition,[12]; at 100.0 µM,97% (active)
same,growth inhibition,[13]; at 1.2 µM,14%
same,growth inhibition,[13]; at 3.7 µM,14%
same,growth inhibition,[13]; at 11.0 µM,83% (active)
same,growth inhibition,[13]; at 33.0 µM,96% (active)
same,growth inhibition,[13]; at 100.0 µM,96% (active)
same,growth inhibition,[14]; at 1.2 µM,29%
same,growth inhibition,[14]; at 3.7 µM,30%
same,growth inhibition,[14]; at 11.0 µM,91% (active)
same,growth inhibition,[14]; at 33.0 µM,98% (active)
same,growth inhibition,[14]; at 100.0 µM,97% (active)
same,growth inhibition,[15]; [17],35%
same,growth inhibition,[15]; [18],97% (active)
same,growth inhibition,[15]; at 50.0 µM,90.7% (active)
same,growth inhibition,[16]; at 1.2 µM,15%
same,growth inhibition,[16]; at 3.7 µM,34%
same,growth inhibition,[16]; at 11.0 µM,93% (active)
same,growth inhibition,[16]; at 33.0 µM,97% (active)
same,growth inhibition,[16]; at 100.0 µM,97% (active)
